According to ChEMBL document CHEMBL3988442, “University of Dundee, Small-Polar-MMV Screening Library” (2021):
Screen size: about 66,000 compounds; about 960 (1.5%) showed an effect of 50% or more. The sample as a whole holds a higher share of strong results than the screen did.

System: Trypanosoma brucei
Assay: Trypanosoma brucei 72 hour study
Format: functional, organism-based
Parameters: scale not given: in the data most compounds retested in dose-response had high values

SMILES: CC(C)CC(=O)N1CCC2(CC1)COCCN2Cc1ccc(F)cc1.O=C(O)C(F)(F)F
- Percent Effect (30 µM, 30.03 µM): 17.24%

SMILES: COc1ccc(C[C@H]2CNCC[C@@H]2OC)cc1.O=C(O)C(F)(F)F
- Percent Effect (30.3 µM, […]): -9.891%

SMILES: C[C@@H]1CN(S(C)(=O)=O)C[C@]12CCN(Cc1cccnc1)C2=O.O=C(O)C(F)(F)F
- Percent Effect (30.3 µM, […]): -31.63%

SMILES: Cc1cc(Cl)c(C)c(S(=O)(=O)N2CCN(Cc3ccncc3)CC2)c1Cl
- Percent Effect (30 µM, 30.03 µM): -52.63%

SMILES: CNC(=O)[C@@H]1CN(C(=O)C2CCC2)C[C@H]1c1ccnc(N2CCCC2)n1.Cl
- Percent Effect (30.3 µM, […]): 8.722%

SMILES: Cn1cc(CCC(=O)N2C[C@@H]3CC[C@H](C2)N(Cc2ccccn2)C3)cn1
- Percent Effect (30.3 µM, […]): 7.516%

SMILES: CC(C)c1cc(NC(=O)CN2CCCC2c2noc(C(C)C)n2)on1 (stereo not drawn)
- Percent Effect (10 µM): -43.85%
- Percent Effect (30.3 µM, […]): 0.3759%

SMILES: CN(C(=O)NCc1ccncc1)C1CCCN(c2ccccc2)C1=O (stereo not drawn)
- Percent Effect (10 µM): -27.33%

SMILES: COCCN1CCC2(CC1)CC(c1cccnc1)CO2.O=C(O)C(F)(F)F (stereo not drawn)
- Percent Effect (30.3 µM, […]): -48.93%

SMILES: Cc1c(C)n2c(SCC(=O)N3CCCCC3)nnc2[nH]c1=O
- Percent Effect (30.3 µM, […]): -16.73%

SMILES: Cl.O=C1CC2(CCCNC2)C(=O)N1Cc1cccc(Cl)c1 (stereo not drawn)
- Percent Effect (30.3 µM, […]): 2.467%

SMILES: CCC(C)NC(=O)Cn1c(Nc2cc(C)cc(C)c2)nc(C)cc1=O (stereo not drawn)
- Percent Effect (30 µM, 30.03 µM): -43.03%

SMILES: Cc1ccc(NCc2cncc3c2CCN(Cc2ccccn2)C3)nn1.Cl.Cl
- Percent Effect (30.3 µM, […]): -48.05%

SMILES: O=C(O)C(F)(F)F.O=C([C@H]1CC[C@@H]2[C@@H](CCN2Cc2nccs2)O1)N1CCOCC1
- Percent Effect (30.3 µM, […]): -77.67%

SMILES: NC[C@H]1CC[C@H](C(NC(=O)C2CC2)c2ccccn2)CC1 (stereo partly drawn)
- Percent Effect (30.3 µM, […]): -27.22%

SMILES: C/C(=C\c1ccccc1)CN1CCCC(c2nnc3n2CCNCC3)C1.Cl (stereo not drawn)
- Percent Effect (30.3 µM, […]): -29.45%

SMILES: O=C(O)C(F)(F)F.O=C(O)C(F)(F)F.O=C1CC(c2ccncc2)C2(CCN(Cc3ccc(F)cc3)CC2)N1 (stereo not drawn)
- Percent Effect (30 µM, 30.03 µM): 27.71%

SMILES: Cc1ccc(CN2CCC[C@]3(C(=O)O)CN(CC4CC4)C[C@@H]3C2)s1.O=C(O)C(F)(F)F.O=C(O)C(F)(F)F
- Percent Effect (30.3 µM, […]): -73.23%

SMILES: CCCn1c(C)c(CC(=O)NCCC(N)=O)c2c1CC(C)(C)CC2=O
- Percent Effect (30 µM, 30.03 µM): -41.08%

SMILES: Cc1nc(NC(=O)c2ccc(-n3ncc(C#N)c3N)cc2)sc1C
- Percent Effect (10 µM): -25.11%

SMILES: Nc1nc(CN2CCCC2Cn2cncn2)nc2ccccc12 (stereo not drawn)
- Percent Effect (10 µM): -61.59%

SMILES: Cc1cnn(CC2CCCN2Cc2nc(N)c3ccccc3n2)c1 (stereo not drawn)
- Percent Effect (30.3 µM, […]): 51.47%
- Percent Effect (10 mM, 10 mM as filed; unlikely as a test dose): -16.65%

SMILES: Cc1cnn(CC2CCCCN2Cc2nc(N)c3ccccc3n2)c1 (stereo not drawn)
- Percent Effect (30 µM, 30.03 µM): 14.94%

SMILES: COCCN1CCn2cc(CNC(=O)c3cnn(C)c3)nc2C1.O=C(O)C(F)(F)F
- Percent Effect (30 µM, 30.03 µM): -33.8%

SMILES: CC(C)CN1C[C@H]2C[C@H](C(=O)NC3CCC3)[C@@H](C1)O2.O=C(O)C(F)(F)F
- Percent Effect (30.3 µM, […]): -44.07%

SMILES: Clc1cccc(-c2cccc(N3CCC(NC4CCOCC4)CC3)c2)c1
- Percent Effect (30 µM, 30.03 µM): 100.7%

SMILES: COc1cccc(-c2cccc(N3CCC(N[C@@H]4CCOC4)CC3)c2)c1
- Percent Effect (30 µM, 30.03 µM): 9.147%

SMILES: Cc1ccc(-c2cccc(N3CCC(NC4CCOCC4)CC3)c2)cc1
- Percent Effect (30 µM, 30.03 µM): 8.614%

SMILES: COC(=O)c1ccc(CNCc2ccn(C)n2)cc1
- Percent Effect (30.3 µM, […]): -7.529%

SMILES: O=C(O)C(F)(F)F.O=C(O)C(F)(F)F.O=C1CCC2(CCN(Cc3ccc(F)cc3)CC2)N1CCN1CCCC1
- Percent Effect (30.3 µM, […]): -27.18%

SMILES: Cc1nccc(-c2cccc(NCC(=O)N3CCCCCCC3)c2)n1
- Percent Effect (30 µM, 30.03 µM): -43.47%

SMILES: Cc1nccc(-c2cccc(NCC(=O)N3CCOCC3)c2)n1
- Percent Effect (30.3 µM, […]): 18.69%

SMILES: Cc1nccc(-c2cccc(NCC(=O)N3CCNC(=O)C3)c2)n1
- Percent Effect (30.3 µM, […]): 13.04%

SMILES: Cc1nccc(-c2cccc(NCC(=O)N3CCOC(C)C3)c2)n1 (stereo not drawn)
- Percent Effect (30.3 µM, […]): 18.9%

SMILES: Cc1nccc(-c2cccc(NCC(=O)N3CCc4sccc4C3)c2)n1
- Percent Effect (30 µM, 30.03 µM): 51.17%

SMILES: Cc1nccc(-c2cccc(NCC(=O)N3CCCC(C)C3)c2)n1 (stereo not drawn)
- Percent Effect (30.3 µM, […]): 89.85%

SMILES: COc1cc(CNCC2CN(C3CC3)CCO2)cc(OC)c1.Cl (stereo not drawn)
- Percent Effect (30 µM, 30.03 µM): 10.22%

SMILES: CC(C)CN1CCN(C(=O)c2ccncc2F)Cc2cccnc21.O=C(O)C(F)(F)F.O=C(O)C(F)(F)F
- Percent Effect (30 µM, 30.03 µM): -15.43%

SMILES: NC1C=C(C(F)(F)F)NC=C1c1ccc(Cl)cc1 (stereo not drawn)
- Percent Effect (30.3 µM, […]): -11.05%

SMILES: COc1cccc(N2CCC(CNC(=O)NCc3ccco3)C2)c1 (stereo not drawn)
- Percent Effect (30 µM, 30.03 µM): 0.1518%

SMILES: COc1ccccc1N1CCC(CNCc2ccc(C#N)cc2)C1 (stereo not drawn)
- Percent Effect (30.3 µM, […]): 92.2%
- Percent Effect (10 mM, 10 mM as filed; unlikely as a test dose): 66.86%

SMILES: COc1ccc(CNCC2CCN(c3ccccc3OC)C2)cc1O (stereo not drawn)
- Percent Effect (30.3 µM, […]): 47.62%
- Percent Effect (10 mM, 10 mM as filed; unlikely as a test dose): -24.56%

SMILES: COc1cccc(N2CCC(CNCc3cccc(C#N)c3)C2)c1 (stereo not drawn)
- Percent Effect (30.3 µM, […]): 77.75%
- Percent Effect (10 mM, 10 mM as filed; unlikely as a test dose): -19.99%

SMILES: COc1ccccc1N1CCC(CNCc2cccc(OC)c2OC)C1 (stereo not drawn)
- Percent Effect (30 µM, 30.03 µM): 106.6%

SMILES: COc1cccc(CNCC2CCN(CC(C)O)CC2)c1OC (stereo not drawn)
- Percent Effect (10 µM): -41.05%

SMILES: COc1ccccc1N1CCC(CNCc2cccc(O)c2)C1 (stereo not drawn)
- Percent Effect (30 µM, 30.03 µM): -1.533%

SMILES: COc1cccc(N2CCC(CNc3cc(C)nc4ncnn34)C2)c1 (stereo not drawn)
- Percent Effect (30.3 µM, […]): -742.4%

SMILES: COc1ccccc1N1CCC(CNCc2cccc(C#N)c2)C1 (stereo not drawn)
- Percent Effect (30 µM, 30.03 µM): 38.86%
